Molecules are shown by their SMILES. About 83,000 compounds went through this panel and 20% of them were active in at least one assay; those are over-represented in the sample as a whole.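 Results are percent growth after 48 hours of single-concentration exposure. 100 means growth as in untreated cells, lower positive values show inhibition; negative values down to -100 show cell death.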 Values without a mark were called inactive. Activity calls are given as the source filed them. How the source made its calls: active means growth percent below 10; inactive means the rest.

Holding throughout (assay): NCI-60 one-dose screen, 48 h (100 = growth as untreated, 0 = no growth, -100 = all killed)
Holding throughout (conditions): 10 µM unless noted

The test system of test [1] is HCT-15 colon.
The test system of test [2] is HT29 colon.
For test [3], the system named is SNB-75 CNS.
Test [4] has as its system SNB-19 CNS.
Test [5] deals with U251 CNS.
In test [6] the test system is PC-3 prostate.
Test [7] deals with SK-MEL-5 melanoma.
Test [8] concerns UACC-62 melanoma.
For test [9], the system named is LOX IMVI melanoma.
Test [10] has as its system SK-MEL-28 melanoma.

For `O=C1COc2ccccc2C(=O)N1CCCCN1CCCCC1`, the growth is 91.3% in [1]; 73.6% in test [2]; 99.5% in test [3]; 99.4% in test [4]; 88.9% in test [5]; 57.7% in [6]. The growth is 99.1% in test [7], 91.6% in [8], 90.7% in [9] and 95.6% in [10].

`COc1ccc(Cl)cc1NC(=O)c1cc2c([nH]1)-c1nc(NC(=O)C(C)C)sc1CC2`: the growth in [1] is 95.4%; in test [2] it was 87%; in [3] it was 92.2%; in [4] it was 110%; in test [5] it was 96.5%; in test [6], 87.6%. In addition, the growth was 77.6% in [7], 91.7% in test [8], 95% in test [9] and 112% in [10].

With `Nc1nccc2c1ccn2-c1cccc(NC(=O)c2ccc(N3CCOCC3)c(C(F)(F)F)c2)c1`, the growth in [1] is 9.8% (active); in test [2] it was -47.2% (active); in [3], 23.8%; in test [4], 31.9%; in [5] it was 8.89% (active); in test [6] it was 18%. In addition, the growth in test [7] is -43.7% (active); in test [8], 13.8%; in [9], 5.35% (active); in test [10], 47.3%.

For `CCC(CC(C)C)Nc1ccc(NC(CC)CC(C)C)cc1` (stereo not given), the growth in [1] is 92%; in [2] it was 88.8%; in [3], 96.8%; in [4], 97.8%; in test [5], 75.3%; in [6] it was -11.1% (active). Further, the growth is 95.4% in [7], 89.3% in test [8], 83.4% in test [9] and 108% in test [10].

Take `CCCC(=O)Oc1ccc(/C(=C(\C)c2ccc(OC)cc2)c2ccc(OCCN3CCCCC3)cc2)cc1`: the growth in test [1] is 64.1%; in [2] it was 1.78% (active); in test [3], 73%; in [4] it was 91%; in test [5], 63.8%; in [6] it was 64.7%. The growth in test [7] is 68.8%; in [8] it was 63.6%; in test [9] it was 68.5%; in test [10], 63.9%.

In the case of `COc1ccc2c(c1)/C(=C/c1c(-c3cc(OC)c(OC)c(OC)c3Br)nc3sccn13)C(=O)N2`, the growth is 109% in test [1]; 103% in test [2]; 109% in test [3]; 106% in [4]; 93.4% in [5]; 82.6% in test [6]. In addition, the growth is 83.1% in test [7], 69.2% in test [8], 64.7% in [9] and 123% in test [10].

For the molecule `O=c1c2ccccc2sc2c(NCCCNCCO)nc3ccccc3c12`, the growth in [1] is 13.7%; in [2] it was -47.3% (active); in [3], 35.3%; in test [4], 63.7%; in test [5], 21.3%; in test [6], 22.1%. The growth was -64.7% (active) in test [7], -17.8% (active) in [8], -87.4% (active) in test [9] and -18.1% (active) in test [10].

As to `COc1cc(C(=O)C[n+]2ccccc2)ccc1OC(C)=O`, the growth in test [1] is 103%; in test [2] it was 108%; in [3], 87.6%; in [4] it was 98.6%; in test [5], 98.9%; in test [6] it was 89.9%. Further, the growth is 98% in test [7], 97.1% in test [8], 101% in [9] and 107% in [10].

Turning to `O=[N+]([O-])c1cccc2cc(S(=O)(=O)O)ccc12`, the growth is 103% in test [1]; 87.5% in test [2]; 118% in test [3]; 106% in test [4]; 94.7% in [5]; 84% in [6]. Besides, the growth was 103% in test [7], 100% in test [8], 92.1% in [9] and 111% in test [10].

With `CN(C)CCS(=O)(=O)Nc1cc(-c2ccc3ncnc(Nc4ccc(F)c(Cl)c4)c3c2)cnc1Cl`, the growth in test [1] was -2.7% (active); in test [2], 2.45% (active); in [3] it was 9.33% (active); in [4] it was 41.6%; in test [5] it was -40.6% (active); in [6], 6.17% (active). In addition, the growth was -71.9% (active) in test [7], -2.94% (active) in test [8], -58.5% (active) in [9] and -31.6% (active) in test [10].

For `Cc1cc2c(cc1C)N(C(=O)CCl)CCN2C(=O)CCl`, the growth in [1] is -64% (active); in test [2], -73% (active); in test [3], -94% (active); in test [4], 39.6%; in [5], -84.3% (active); in [6], -70.2% (active). For the same molecule, the growth in [7] is -97.6% (active); in test [8], -43.1% (active); in [9], -89.3% (active); in test [10] it was -49.5% (active).

In the case of `C/C(=N\N=C1/SCC(=O)N1c1ccccc1)c1ccco1`, the growth was 112% in [1]; 136% in test [2]; 185% in test [3]; 113% in test [4]; 102% in test [5]; 94.7% in [6]. Also, the growth in [7] was 88.8%; in test [8], 122%; in test [9], 94.2%; in test [10] it was 112%.

Regarding `Nc1nc2ccc(CNc3ccc(C(=O)NC(CC(=O)O)C(=O)O)cc3)cc2c(=O)[nH]1` (stereo not given), the growth in [1] was 39.8%; in [2], 18.6%; in test [3], 70.4%; in test [4] it was 62.6%; in [5], 49.5%; in test [6], 33.1%. Also, the growth in [7] is 30%; in [8], 31.6%; in test [9] it was 19.5%; in test [10], 106%.

`Cc1ccc(-c2cc(-c3nnc(SCC(=O)c4ccccc4)o3)c3ccccc3n2)cc1`: the growth in [1] was 96.3%; in [2], 90.1%; in test [3] it was 57.1%; in test [4] it was 101%; in test [5], 98.3%; in [6], 95.5%. Besides, the growth is 95.3% in test [7], 90.8% in test [8], 92.4% in test [9] and 96.6% in test [10].

`c1nc(SC2=NCCN2)c2[nH]cnc2n1`: the growth in test [1] is 57.8%; in [2] it was 35.3%; in test [3], 52.7%; in test [4], 103%; in [5] it was 79.4%; in [6] it was 57.5%. In addition, the growth was 79.1% in [7], 19.1% in test [8], 6.53% (active) in test [9] and 95.4% in test [10].

For the molecule `COc1cc2ncnc(Oc3ccc(NC(=O)Nc4ccc(CN5CCOCC5)c(C(F)(F)F)c4)c4ccccc34)c2cc1OC`, the growth was 32.9% in test [1]; 14.2% in test [2]; 46% in test [3]; 55.2% in test [4]; 42.6% in test [5]; 40% in test [6]. For the same molecule, the growth in [7] is -26.5% (active); in test [8], 28%; in [9], 21.5%; in test [10], 2.47% (active).

Regarding `Fc1cccc(F)c1C#Cc1ccc2cccnc2c1`, the growth is 74.9% in test [1]; 69% in [2]; 97.8% in [3]; 91.3% in test [4]; 80.6% in test [5]; 86.1% in test [6]. For the same molecule, the growth in test [7] is 71.9%; in test [8], 71.3%; in test [9], 86.9%; in test [10], 106%.

Turning to `Cc1cccc(NC(=O)CCc2ccc(N3C(N)=NC(N)=NC3(C)C)cc2)c1`, the growth is 103% in [1]; 17.1% in test [2]; 60.2% in [3]; 37% in test [4]; 36.9% in test [5]; 10.5% in [6]. Also, the growth was 26.9% in [7], 24.6% in test [8], 18.7% in test [9] and 69.9% in test [10].

Regarding `O=C(Nc1ccc(-n2ccc3c(NC(=O)c4ccccc4)ncnc32)cc1)c1cccc(C(F)(F)F)c1`, the growth was 19.7% in [1]; 22% in [2]; 63.9% in test [3]; 57.4% in [4]; 27.3% in test [5]; 43.7% in [6]. Moreover, the growth in test [7] is 33.1%; in test [8], 25.4%; in test [9], 3.47% (active); in [10], 71.2%.

As for `O=C(O)c1ccc(-n2cc(/C=N/Nc3ccc(F)cc3)c(-c3cccc(C(F)(F)F)c3)n2)cc1`, the growth in test [1] is 53.6%; in test [2] it was 86.8%; in [3], 88.4%; in test [4], 91.3%; in [5], 84.9%; in test [6], 62.6%. For the same molecule, the growth was 87.6% in test [7], 24.1% in [8], 42.8% in test [9] and 96.1% in test [10].

`CCOc1cccc(Nc2nc(N)nc3[nH]c4ccc(O)cc4c23)c1`: the growth in test [1] was 85.4%; in [2], 93.3%; in test [3], 46.1%; in test [4] it was 70.1%; in test [5], 79.7%; in [6], 74.8%. Besides, the growth in [7] is 54.4%; in [8], 73.8%; in test [9], 36.7%; in [10], 89.3%.

As to `O=C(Nc1cccc(-n2ccc3c(NC(=O)c4ccccc4)nccc32)c1)Nc1ccc(Cl)c(C(F)(F)F)c1`, the growth in test [1] was 10.6%; in test [2] it was -38.9% (active); in test [3] it was 54.7%; in test [4] it was 24.8%; in test [5], 9.27% (active); in [6], 20.4%. For the same molecule, the growth in test [7] is -35.5% (active); in test [8] it was 20.9%; in test [9], 11.8%; in test [10], 44.5%.

As to `C=CC(=O)NC(=O)Nc1ccccc1Cl`, the growth in [1] was 67.9%; in test [2], 70.2%; in [3], 83.8%; in test [4], 72.5%; in test [5], 81.7%; in [6], 78.2%. Also, the growth is 96.6% in test [7], 93.4% in test [8], 86.1% in test [9] and 109% in test [10].

As to `CC(C)(C)NCC(O)COc1c(Br)c(Br)c(Br)c2c1OC(C)(C)C2` (stereo not given), the growth is -66.9% (active) in [1]; -72.7% (active) in [2]; 5.77% (active) in [3]; -47.2% (active) in test [4]; -92.4% (active) in test [5]; -90.2% (active) in [6]. Further, the growth in test [7] is -97% (active); in [8], -79.8% (active); in test [9], -90.9% (active); in test [10], -83.7% (active).

`O=C(NC(=S)Nc1ccc(Cl)cc1)c1ccccc1`: the growth was 93.6% in [1]; 87% in test [2]; 94.9% in [3]; 105% in test [4]; 96.4% in [5]; 105% in test [6]. Moreover, the growth in test [7] was 102%; in test [8], 85.5%; in test [9], 106%; in test [10], 96.2%.

In the case of `CC(C)(C)OC(=O)N1CCN(CCn2cc(C(F)(F)F)c3c(Cl)ncnc32)CC1`, the growth was 10.9% in [1]; 23.5% in [2]; 111% in [3]; 37.3% in [4]; 17.3% in [5]; 8.61% (active) in test [6]. Also, the growth was 80% in test [7], 55.4% in test [8], -81% (active) in test [9] and 52.8% in [10].

For the molecule `COc1ccc2c(c1)C(=O)/C(=C/c1cccc(OCC(=O)c3ccccc3)c1)O2`, the growth in test [1] was 31.8%; in test [2], -15.7% (active); in test [3], -8.04% (active); in [4] it was 99.1%; in test [5] it was 41.5%; in [6] it was -43.4% (active). Besides, the growth in test [7] is 50.2%; in test [8] it was 67%; in test [9] it was -5.01% (active); in test [10] it was -11.1% (active).

For the origin of these results see PubChem BioAssay (NCI).
